Numbering of substitutions follows the chain as printed. Over roughly 24,000 sequences, “enrichment r” has its median near 0.99; the highest 2% begin near 3.7. The sample holds the highest values, similar sequences and a random draw of the others, so the mix is not that of the screen.
T1: UNK ZnF1-3 (human, UniProt Q9C0B0 31-174)
T1 sequence: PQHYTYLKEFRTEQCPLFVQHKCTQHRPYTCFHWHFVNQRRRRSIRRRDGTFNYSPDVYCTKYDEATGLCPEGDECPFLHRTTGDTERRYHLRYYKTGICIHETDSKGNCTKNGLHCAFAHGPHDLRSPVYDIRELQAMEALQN

B1: chr7:106631192:106631193:-_ENSMUSG00000030744_ENSMUST00000032998|mus_mus|motif|central (ssRNA)
RNA: GGGAGUUCUACAGUCCGACGAUCCUUCAGCCAGCUCCCGAGUGAGAAAUUCAUUCAGCUCAGCUUUGAAGAUGCCAUCAGCGGCAAACUUCCUCUUCUUGGAAAUCUGCACCGCCAUCUUGCAGCCGCGCGCCGCUGAAAGGACAACAGAGGAUUGAGCAUCA
B2: chr7:72463354:72463355:-_ENSMUSG00000030516_ENSMUST00000102592|mus_hu|FALSE|FALSE (ssRNA)
RNA: GGGAGUUCUACAGUCCGACGAUCUAACUUCCUGGCACUUUUCCGAGAUUCUGGACAUAACCUCAUUCUCAUUGUUUUUACUCCUUGCUUAGAAUCAGGGUUAAGAAAUACAACAAUUGGAUACCACUGGGCAUAGUUAAGACGCAACAGAGGAUUGAGCAUCA
B3: chr17:56552419:56552420:-_ENSMUSG00000013236_ENSMUST00000086828|mus_mus|mus_mus_mus_hu_False|8_68 (ssRNA)
RNA: GGGAGUUCUACAGUCCGACGAUCAAAAAAUACACUAUUUAAAAAAAAUGAAAUGUCACGGGAUACAAAAAAAUAUAGAGUUUUAAAAGAAAGCUGGAUUCUGGUCCCAGCCCAGUGUCCCCAGGCUGAGUGCGGAAGAGGAGCCAACAGAGGAUUGAGCAUCA
B4: 22200820_22267049_921_CDS_ENSMUSG00000039197_ENSMUST00000045376|mouse|control|control (ssRNA)
RNA: GGGAGUUCUACAGUCCGACGAUCUUGAGACAGAAAGCCUCCAACAAAUGCAUCUCCAGCUCCAUUGGUGUCAAUGAUCUCUUCCUGGUUUUGAUCCAAGACAGGAAAAGCAGUGACAUCAUUCUCUGCAGCCACUAUGGUGUCCAACAGAGGAUUGAGCAUCA
B5: chr17:56552419:56552420:-_ENSMUSG00000013236_ENSMUST00000086828|mus_mus|mus_mus_mus_hu_False|68_98 (ssRNA)
RNA: B3 RNA with U38A, U39A, A128C, G129A, U130G, G131A, C132G, G133C, A135G, A136G
B6: chr17:56552419:56552420:-_ENSMUSG00000013236_ENSMUST00000086828|mus_mus|mus_mus_mus_hu_False|38_68 (ssRNA)
RNA: GGGAGUUCUACAGUCCGACGAUCAAAAAAUACACUAUUUAAAAAAAAUGAAAUGUCACGGGAUACAAAAAAAUAUAGAGUUUUAAAAGAAAGCUGGAAAAAAAAUGCAGCCCAGUGUCCCCAGGCUGCAGAGCGGGGAGGAGCCAACAGAGGAUUGAGCAUCA
B7: chr17:56552419:56552420:-_ENSMUSG00000013236_ENSMUST00000086828|mus_mus|mus_mus_mus_hu_False|68_78 (ssRNA)
RNA: GGGAGUUCUACAGUCCGACGAUCAAAAAAUACACUAUUUAAAAAAAAUGAAAUGUCAGAAAAAGAAAAAAAAUAUAGAGUUUUAAAAGAAAGCUGGAUUCUGGUCCCAGCCCAGUGUCCCCAGGCUGCAGAGCGGGGAGGAGCCAACAGAGGAUUGAGCAUCA
B8: 33328512_33328632_5828_CDS_ENSG00000198646_ENST00000359003|human|control|control (ssRNA)
RNA: GGGAGUUCUACAGUCCGACGAUCAUCUGCACCAUAUUGUUCUUCCCCUUUCUCAAGAGAGCCUGUAACUUUCUUACAUGCCUUGGUCAACAAAAUUUGGCCAAUUUUGUCCACUUUUCCUUUGCCCUUACUAGACGAGACUGGCAACAGAGGAUUGAGCAUCA
B9: chr12:95365269:95365270:-_ENSG00000184752_ENST00000327772|hu_hu|motif|central (ssRNA)
RNA: GGGAGUUCUACAGUCCGACGAUCUCAUUGUCUUUACUUGUAAGGUGUUGAAGGUGGGAUCCACUCCUGAAUCUUCUUUCGGGUGGUAGAAUAAGGUACAUAUUGUUCUGGGGUGCCAGUCACGUUGAAUUUAUGGUUCGUCCACAACAGAGGAUUGAGCAUCA
B10: chrX:106345308:106345309:+_ENSMUSG00000031246_ENSMUST00000033598|mus_mus|motif|central (ssRNA)
RNA: GGGAGUUCUACAGUCCGACGAUCUUCUCUCAUCCACUUCCGAUUCUCUUCAUUAGCUGCAAUAUCUUUUUCUUCAAAUCCGGUUUUGUUGGCUUCUAAGAAACAAAGCACAUCUUGCUGUUUCUUCUUAAUCGCCGUAGAGCCCAACAGAGGAUUGAGCAUCA
B11: 25284998_25285535_556_3pUTR_ENSMUSG00000054793_ENSMUST00000068023|mouse|control|control (ssRNA)
RNA: GGGAGUUCUACAGUCCGACGAUCCACGCUCCACACCUUGCCGUUCUCCUGGCCGCUGCUCACUCCUUUCAACUCCUUGCGAUCCCGAUACCAGCGCAGGACCGCUGCGGGGCGCGACCGCGGAACCAGGCAGCUGAGUUCCACCAACAGAGGAUUGAGCAUCA
B12: 122215373_122233679_156_5pUTR_ENSG00000114030_ENST00000344337|human|control|control (ssRNA)
RNA: GGGAGUUCUACAGUCCGACGAUCACUUUUCAGGCGAAAGUUCUCUUUUCCUGGGGUGGUCAUGAUUUCAGGCUCAAGGCAACCGAUCCCGGUGCCACCGCUGAAGUUAGCCCCUCGCUCGCCCGCCCGCCGUGCCACUCCCGCCAACAGAGGAUUGAGCAUCA
B13: 36851294_36856410_1128_CDS_ENSMUSG00000022837_ENSMUST00000023535|mouse|control|control (ssRNA)
RNA: GGGAGUUCUACAGUCCGACGAUCAUUUAGCUCCAACAUCAUCUUUGUUCGUUUAGAUCUGAAACUCCUCUGCAAGGCAAUCACAGCAGACGGAAGCUUCUUUAAUCUCUUUCUGGUCUGGAAACCUUUCCAAUAGGCUUGAAUCAACAGAGGAUUGAGCAUCA
B14: chr18:52893488:52893489:-_ENSG00000196628_ENST00000354452|hu_hu|hu_hu_hu_mus_True|48_48 (ssRNA)
RNA: GGGAGUUCUACAGUCCGACGAUCUAUUUAGACCAUUUCCGCGGAGUUAUGGCAUUUACUCAGUGCUGAUAGGUGGAAAAACUACUUGAACAGGGAUUUUUUUUUUCCUUAAUACAUGCCAAGAUUGUGUGGCUGUCAAAACAGCAACAGAGGAUUGAGCAUCA

Molecular target: T1, UNK ZnF1-3
Assay: nsRBNS (natural sequence RNA bind-n-seq); RBNS binding buffer (assumed for nsRBNS): 25 mM Tris pH 7.5, 150 mM KCl, 3 mM MgCl2, 0.01% Triton X-100, 500 ug/ml BSA, 20 U/ml SUPERase-In, 4 C; UNK is unkempt and MSI1 is Musashi-1; names of the RNAs are library labels; protein concentration not given here; high values mean tight binding

Row | Binder | binding signal [enrichment R]
1 | B1 | 0.767
2 | B2 | 1.13
3 | B3 | 6.22
4 | B4 | 0.736
5 | B5 | 9.31
6 | B6 | 10.8
7 | B7 | 10.9
8 | B8 | 0.505
9 | B9 | 0.831
10 | B10 | 0.538
11 | B11 | 0.858
12 | B12 | 0.57
13 | B13 | 0.644
14 | B14 | 0.93
